The values that follow come from PubChem BioAssay (EPA / NIEHS).

Values joined by “and” are separate entries in the source; they are usually repeats but may differ in a detail not shown here. Equal entries are not always repeated. Where a structure was tested more than once in an assay, its records may differ in their call. Active and inactive are the calls of the source. How the source made its calls: active means hit-call score of the fitted dose curve at least 0.9, where 1 is the maximum; inactive means score below 0.9.

The first test in a line: APR_HepG2_StressKinase_72hr: Apredica 72-hour HepG2 Assay for Stress Kinase (AID 2282921). The following applies: HepG2 stress kinase (phospho-c-Jun) imaging, actives raise or lower the signal. The gist of the method: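 HepG2 cells treated 72 hr with 0.39–200 uM compound, 0.5% v/v DMSO, duplicate wells. After formaldehyde fixation and Triton permeabilization, stained with anti-phospho-c-Jun (1:500) and Cy3 secondary, imaged at 20x. Fitted in both directions against DMSO.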
As for `O=C(O)COc1nc(Cl)c(Cl)cc1Cl`, the compound was called inactive.

With `CC(C)(C)c1ccc(CSc2cnn(C(C)(C)C)c(=O)c2Cl)cc1`, the result was inactive.

As for `COC(=O)C(C)Oc1ccc(Oc2ccc(Cl)cc2Cl)cc1` (stereo unspecified), the compound was called inactive.

With `CCOC(=O)C(Cl)Cc1cc(-n2nc(C)n(C(F)F)c2=O)c(F)cc1Cl` (stereo unspecified), the call was inactive.

As to `CC1=C(C(=O)Nc2ccccc2)SCCO1`, the call was inactive.

Take `COc1cnc(OC)n2nc(NS(=O)(=O)c3c(OCC(F)F)cccc3C(F)(F)F)nc12`: the compound was classed as inactive.

As for `CO/C=C(/C(=O)OC)c1ccccc1Oc1cc(Oc2ccccc2C#N)ncn1`, the AC50 is 36 µM (active) and the result was inactive.

Consider `CCOC(=O)CC(SP(=S)(OC)OC)C(=O)OCC` (stereo unspecified), for which the compound was called inactive.

As for `CC(C)Oc1cc(-n2nc(C(C)(C)C)oc2=O)c(Cl)cc1Cl`, the result was inactive.

With `N#CC(CCc1ccc(Cl)cc1)(Cn1cncn1)c1ccccc1` (stereo unspecified), the compound was called inactive.

Turning to `Cc1c(F)c(F)c(COC(=O)C2C(/C=C(\Cl)C(F)(F)F)C2(C)C)c(F)c1F` (stereo unspecified), the compound was classed as inactive.

`COc1nc(C)nc(NC(=O)NS(=O)(=O)c2ccccc2Cl)n1`: the call was inactive.

On to `CCCCNC(=O)n1c(NC(=O)OC)nc2ccccc21`, for which the compound was classed as inactive.

`COC(=O)c1ccccc1C(=O)OC`: the outcome was inactive.

Consider `COP(=S)(OC)Oc1nc(Cl)c(Cl)cc1Cl`, for which the compound was classed as inactive.

Take `Cc1cc(Cl)ccc1OCC(=O)O`: the outcome was inactive.

Turning to `CON(C)C(=O)Nc1ccc(Cl)c(Cl)c1`, the outcome was inactive.

With `COc1ccc(C(c2ccc(OC)cc2)C(Cl)(Cl)Cl)cc1`, the compound was classed as inactive.

For `CCNc1nc(Cl)nc(NCC)n1`, the compound was called inactive.

Turning to `CCCN(CCC)c1c([N+](=O)[O-])cc(S(N)(=O)=O)cc1[N+](=O)[O-]`, the AC50 was 54.4 µM (active) and the compound was classed as inactive.

Turning to `CC(Oc1ccc(Cl)cc1Cl)C(=O)O` (stereo unspecified), the compound was classed as inactive.

Regarding `CN(C)C(=S)SSC(=S)N(C)C`, the outcome was inactive.

Consider `CCON=C(CC)C1=C(O)CC(c2c(C)cc(C)cc2C)CC1=O` (stereo unspecified), for which the compound was called inactive.

Regarding `CS/C(C)=N/OC(=O)N(C)SN(C)C(=O)O/N=C(\C)SC`, the compound was called inactive.

For `CCCCNC(=O)OCC#CI`, the compound was called inactive.

Consider `C=CCC1=C(C)[C@@H](OC(=O)[C@@H]2[C@@H](C=C(C)C)C2(C)C)CC1=O`, for which the result was inactive.

Another test is described as follows: APR_HepG2_StressKinase_24hr: Apredica 24-hour HepG2 Assay for Stress Kinase (AID 2282922). As to conditions: HepG2 stress kinase (phospho-c-Jun) imaging, actives raise or lower the signal. Summed up:
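HepG2 cells exposed 24 h to 0.39–200 uM compound in duplicate (0.5% v/v DMSO final). Cells fixed in 3.7% formaldehyde, permeabilized and immunostained for phospho-c-Jun; read by high-content fluorescence imaging, fitted bidirectionally against DMSO.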
Take `O=C(O)COc1nc(Cl)c(Cl)cc1Cl`: the compound was called inactive.

With `CC(C)(C)c1ccc(CSc2cnn(C(C)(C)C)c(=O)c2Cl)cc1`, the compound was called inactive.

Regarding `COC(=O)C(C)Oc1ccc(Oc2ccc(Cl)cc2Cl)cc1` (stereo unspecified), the result was inactive.

`CCOC(=O)C(Cl)Cc1cc(-n2nc(C)n(C(F)F)c2=O)c(F)cc1Cl` (stereo unspecified): the call was inactive.

`CC1=C(C(=O)Nc2ccccc2)SCCO1`: the compound was classed as inactive.

With `COc1cnc(OC)n2nc(NS(=O)(=O)c3c(OCC(F)F)cccc3C(F)(F)F)nc12`, the outcome was inactive.

Consider `CO/C=C(/C(=O)OC)c1ccccc1Oc1cc(Oc2ccccc2C#N)ncn1`, for which the result was inactive.

For the compound `CCOC(=O)CC(SP(=S)(OC)OC)C(=O)OCC` (stereo unspecified), the outcome was inactive.

Take `CC(C)Oc1cc(-n2nc(C(C)(C)C)oc2=O)c(Cl)cc1Cl`: the result was inactive.

As for `N#CC(CCc1ccc(Cl)cc1)(Cn1cncn1)c1ccccc1` (stereo unspecified), the outcome was inactive.

In the case of `Cc1c(F)c(F)c(COC(=O)C2C(/C=C(\Cl)C(F)(F)F)C2(C)C)c(F)c1F` (stereo unspecified), the outcome was inactive.

`COc1nc(C)nc(NC(=O)NS(=O)(=O)c2ccccc2Cl)n1`: the result was inactive.

For `CCCCNC(=O)n1c(NC(=O)OC)nc2ccccc21`, the concentration at half-maximal activity (AC50) is 45.6 µM (active).

Consider `COC(=O)c1ccccc1C(=O)OC`, for which the outcome was inactive.

Consider `COP(=S)(OC)Oc1nc(Cl)c(Cl)cc1Cl`, for which the call was inactive.

On to `Cc1cc(Cl)ccc1OCC(=O)O`, for which the compound was classed as inactive.

Turning to `CON(C)C(=O)Nc1ccc(Cl)c(Cl)c1`, the call was inactive.

For the compound `COc1ccc(C(c2ccc(OC)cc2)C(Cl)(Cl)Cl)cc1`, the compound was classed as inactive.

For `CCNc1nc(Cl)nc(NCC)n1`, the compound was called inactive.

Turning to `CCCN(CCC)c1c([N+](=O)[O-])cc(S(N)(=O)=O)cc1[N+](=O)[O-]`, the AC50 was 116 µM (active) and the call was inactive.

`CC(Oc1ccc(Cl)cc1Cl)C(=O)O` (stereo unspecified): the compound was called inactive.

Turning to `CN(C)C(=S)SSC(=S)N(C)C`, the compound was called inactive.

As to `CCON=C(CC)C1=C(O)CC(c2c(C)cc(C)cc2C)CC1=O` (stereo unspecified), the call was inactive.

As for `CS/C(C)=N/OC(=O)N(C)SN(C)C(=O)O/N=C(\C)SC`, the call was inactive.

For the compound `CCCCNC(=O)OCC#CI`, the compound was called inactive.

On to `C=CCC1=C(C)[C@@H](OC(=O)[C@@H]2[C@@H](C=C(C)C)C2(C)C)CC1=O`, for which the result was inactive.

A short description of a further test: APR_HepG2_p53Act_72hr: Apredica 72-hour HepG2 Assay for p53 Activation (AID 2282923).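 Further: average cellular p53 protein immunofluorescence intensity in HepG2 cells.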 As to conditions: high-content imaging, actives raise or lower the signal. Summed up: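 HepG2 cells exposed 72 h to 0.39–200 uM in 0.5% DMSO, duplicates. Fixed, permeabilized cells immunostained for p53 (Cy5) with Hoechst; imaged at 20x, fluorescence analyzed bidirectionally against DMSO.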
Turning to `O=C(O)COc1nc(Cl)c(Cl)cc1Cl`, the result was inactive.

In the case of `CC(C)(C)c1ccc(CSc2cnn(C(C)(C)C)c(=O)c2Cl)cc1`, the call was inactive.

In the case of `COC(=O)C(C)Oc1ccc(Oc2ccc(Cl)cc2Cl)cc1` (stereo unspecified), the compound was called inactive.

For the compound `CCOC(=O)C(Cl)Cc1cc(-n2nc(C)n(C(F)F)c2=O)c(F)cc1Cl` (stereo unspecified), the result was inactive.

As for `CC1=C(C(=O)Nc2ccccc2)SCCO1`, the compound was classed as inactive.

Take `COc1cnc(OC)n2nc(NS(=O)(=O)c3c(OCC(F)F)cccc3C(F)(F)F)nc12`: the result was inactive.

Turning to `CO/C=C(/C(=O)OC)c1ccccc1Oc1cc(Oc2ccccc2C#N)ncn1`, the AC50 is 50.7 µM (active) and 53 µM (active) and 50.6 µM (active); the call was inactive.

With `CCOC(=O)CC(SP(=S)(OC)OC)C(=O)OCC` (stereo unspecified), the result was inactive.

For the compound `CC(C)Oc1cc(-n2nc(C(C)(C)C)oc2=O)c(Cl)cc1Cl`, the outcome was inactive.

Turning to `N#CC(CCc1ccc(Cl)cc1)(Cn1cncn1)c1ccccc1` (stereo unspecified), the result was inactive.

For the compound `Cc1c(F)c(F)c(COC(=O)C2C(/C=C(\Cl)C(F)(F)F)C2(C)C)c(F)c1F` (stereo unspecified), the call was inactive.

Consider `COc1nc(C)nc(NC(=O)NS(=O)(=O)c2ccccc2Cl)n1`, for which the call was inactive.

Consider `CCCCNC(=O)n1c(NC(=O)OC)nc2ccccc21`, for which the outcome was inactive.

For `COC(=O)c1ccccc1C(=O)OC`, the result was inactive.

On to `COP(=S)(OC)Oc1nc(Cl)c(Cl)cc1Cl`, for which the outcome was inactive.

In the case of `Cc1cc(Cl)ccc1OCC(=O)O`, the compound was classed as inactive.

For `CON(C)C(=O)Nc1ccc(Cl)c(Cl)c1`, the result was inactive.

Take `COc1ccc(C(c2ccc(OC)cc2)C(Cl)(Cl)Cl)cc1`: the AC50 is 76.4 µM (active).

For the compound `CCNc1nc(Cl)nc(NCC)n1`, the result was inactive.

As for `CC(Oc1ccc(Cl)cc1Cl)C(=O)O` (stereo unspecified), the result was inactive.

As for `CN(C)C(=S)SSC(=S)N(C)C`, the compound was called inactive.

For the compound `CCON=C(CC)C1=C(O)CC(c2c(C)cc(C)cc2C)CC1=O` (stereo unspecified), the compound was classed as inactive.

For `CS/C(C)=N/OC(=O)N(C)SN(C)C(=O)O/N=C(\C)SC`, the compound was classed as inactive.

For `CCCCNC(=O)OCC#CI`, the outcome was inactive.

For `C=CCC1=C(C)[C@@H](OC(=O)[C@@H]2[C@@H](C=C(C)C)C2(C)C)CC1=O`, the AC50 was 107 µM (active).
